Screens as filed in PubChem.
APP 5UTR inh – APP translation inhibition; SH-SY5Y APP 5'UTR-luciferase reporter, luminescence; inhibition, % at 2 µM; 190,000 tested, 0.82% active; AID 1285;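 active means inhibition above a set limit, derived from the sample mean plus 3 SD, cut at about 45% in these data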
Ba/F3 V617F tox – loss of viability in JAK2V617F-driven Ba/F3 cells; Ba/F3 EpoR-JAK2V617F viability, ATP luminescence; inhibition, % at 5.6 µM; 220,000 tested, 1.1% active;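 active means inhibition above the campaign mean plus 3 SD over all tested compounds, cut at about 24% in these data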;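 further: cytokine-independent growth of Ba/F3 cells driven by EpoR plus mutant JAK2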
aSyn UTR inh – MLPCN primary screen, SNCA 5' untranslated region | inhibition, % (tested at 7.5 µM) | 300,000 tested, 0.82% active | AID 1813 | alpha-synuclein 5'UTR reporter, inhibitor activity; in the data active means inhibition above about 60%;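 further: H4 neuroglioblastoma cells stably carrying SNCA 5'UTR luciferase fusion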
IEC-6 tox – counter-screen for KLF5 inhibitors: cytotoxicity in IEC-6 cells; IEC-6 cytotoxicity, luminescence viability; inhibition, % at 5 µM; 290,000 tested, 0.78% active; in the data active means inhibition above about 22%
KLF5 inh – kruppel-like factor 5 inhibition; inhibition, % at 5 µM; DLD-1 KLF5 promoter-luciferase reporter, luminescence; 290,000 tested, 0.23% active; AID 1700;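 active means inhibition above a per-plate limit of that plate's mean compound inhibition plus 3 SD, cut at about 60% in these data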;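 further: higher means less KLF5 promoter-driven luciferase light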
BaF3 parental – parental Ba/F3 viability inhibition as JAK2V617F counter-screen. 220,000 tested, 1.1% active. CellTiter-Glo ATP luminescence. inhibition, % at 5.6 µM;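 active means inhibition above a per-campaign cutoff, the mean inhibition of all tested compounds plus 3 SD, cut at about 27% in these data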
Each line names hits and unclear results; the compound was inactive in the other large screens. The list is not random: actives were taken first. Their share in the collection is about 2.2%.

CCN1C/C(=C/c2cccc([N+](=O)[O-])c2)C(=O)/C(=C/c2cccc([N+](=O)[O-])c2)C1	APP 5UTR inh 94.1 (no result: aSyn UTR inh)
CN1CCN(C(=O)CN(C)S(=O)(=O)c2ccc(F)cc2)CC1	none (no result: APP 5UTR inh, Ba/F3 V617F tox, BaF3 parental)
COc1ccc(CN(C)Cc2nc(Cc3cccc(F)c3)no2)c2cccnc12	Ba/F3 V617F tox 46.3, BaF3 parental 61.9
CC(C)OCCCNc1ncnc2c1[nH]c1ccccc12	Ba/F3 V617F tox 40, BaF3 parental 52
CN(CC(=O)Nc1cccc(F)c1)C(=O)C1CCN(S(=O)(=O)c2ccc3c(c2)OCCO3)CC1	none (no result: APP 5UTR inh, Ba/F3 V617F tox, IEC-6 tox, KLF5 inh, BaF3 parental)
Cc1ccc2nc(NC3=NCN(Cc4ccc5c(c4)OCO5)CN3)nc(C)c2c1	APP 5UTR inh 94, Ba/F3 V617F tox 63, BaF3 parental 70 (no result: aSyn UTR inh)
COc1cccc(N2CC(=O)N(c3cccc(OC)c3)CC2=O)c1	none
COc1ccc(NC(=S)/N=C(\N)Nc2nc(C)c3ccc(C)cc3n2)cc1	BaF3 parental 43.4
O=C(O)[C@@H]1CCCC[C@@H]1C(=O)N1CCc2ccccc2C1CN1C(=O)c2ccccc2C1=O (stereo not given in full)	aSyn UTR inh 67.7
Oc1ccccc1CN1CCC(C(O)(c2ccccc2)c2ccccc2)CC1	none
CCC(=O)c1ccc(OCC(O)Cn2c(C)nc3ccccc32)cc1 (stereo not given)	Ba/F3 V617F tox 42, BaF3 parental 44 (no result: aSyn UTR inh)
Cc1ccc(C(=O)Nc2ccc3ncccc3c2)cc1	aSyn UTR inh 84.1 (no result: APP 5UTR inh, Ba/F3 V617F tox, BaF3 parental)
CC1(C)CC(N2CCOCC2)=CC(=[N+]2CCOCC2)C1	none
CCOc1ccc(NC(=O)C2C3C=CC4(O3)C2C(=O)N(Cc2cccnc2)C4C(=O)NC2CCCCC2)cc1 (stereo not given)	none (no result: APP 5UTR inh, Ba/F3 V617F tox, BaF3 parental)
CCOc1ccc(-n2nc3ccc(N)cc3n2)cc1	aSyn UTR inh 73 (no result: APP 5UTR inh, Ba/F3 V617F tox, BaF3 parental)
CCOC(=O)c1c(C)nn(-c2ccc(NC(=O)c3c(C)noc3C)cc2)c1C	none (no result: APP 5UTR inh, Ba/F3 V617F tox, BaF3 parental)
CN(C(=O)COC(=O)c1c2c(nc3ccccc13)/C(=C/c1cccc([N+](=O)[O-])c1)CCC2)C1CCS(=O)(=O)C1 (stereo not given)	aSyn UTR inh 72.0
CCOC(=O)c1ccc2c(c1)n(CC)c(C)[n+]2CC	BaF3 parental 36
CN1C(=O)/C(=C/c2cn(CC(=O)NCc3ccco3)c3ccccc23)NC1=S	none
CC(C)Oc1ccc(C(=O)Nc2nnc(SCC(=O)N3CCOCC3)s2)cc1	aSyn UTR inh 98
COc1ccc(-c2nc(CS(=O)CC(=O)NCCCN3CCOCC3)c(C)o2)cc1OC (stereo not given)	none (no result: APP 5UTR inh, Ba/F3 V617F tox, BaF3 parental)
O=[N+]([O-])/C=C/c1cn(Cc2ccc(F)cc2)c2ccccc12	aSyn UTR inh 63.2
COc1ccccc1CN1CC(C(=O)NCc2c(F)ccc(C)c2F)CCC1=O (stereo not given)	none (no result: APP 5UTR inh, Ba/F3 V617F tox, BaF3 parental)
O=C(CSc1nc2ccccc2[nH]1)Nc1ccc(N2CCOCC2)cc1	none (no result: APP 5UTR inh, Ba/F3 V617F tox, BaF3 parental)
N#Cc1c(Cl)nsc1NC(=O)c1ccccc1	Ba/F3 V617F tox 29, BaF3 parental 40
O=C(Nc1ccccc1)NC1CCCCNC1=O (stereo not given)	none (no result: APP 5UTR inh)
CCOC(=O)c1ccc2c(c1)[n+](CC)c(C)n2-c1ccccc1	Ba/F3 V617F tox 38, BaF3 parental 76
COc1ccc(C(=O)Nn2c(SCc3cccc([N+](=O)[O-])c3)nc3ccccc3c2=O)cc1	aSyn UTR inh 66.2
COc1ccc(-c2cc3nc(CCl)[nH]c(=O)c3s2)cc1	aSyn UTR inh 71.2 (no result: APP 5UTR inh, Ba/F3 V617F tox, BaF3 parental)
O=C1CSC(c2ccc(Cl)cc2)N1C1CCCCC1 (stereo not given)	BaF3 parental 40
CC(=O)Nc1ccc(NC(=O)C(=O)c2cn(CC(=O)N3CCCC3)c3ccccc23)cc1	none (no result: APP 5UTR inh, Ba/F3 V617F tox, BaF3 parental)
COc1ccc(OC)c(NC(=O)Nc2nnc(N3CCC(C)CC3)s2)c1	APP 5UTR inh 48
CCC(C)[C@H](NC(=O)N1CCn2c1nc1ccccc12)C(=O)NCc1ccccc1 (stereo not given in full)	none (no result: APP 5UTR inh, Ba/F3 V617F tox, BaF3 parental)
NC1=NC(c2ccccc2)N=C(Nc2ccccc2)N1 (stereo not given)	BaF3 parental 68 (no result: APP 5UTR inh)
COc1ccccc1Oc1ccc(S(=O)(=O)N2CCOCC2)cc1S(=O)(=O)N1CCOCC1	none
CCOc1ccc2nc(NC3=NCN(CC4CCCO4)CN3)nc(C)c2c1 (stereo not given)	none (no result: aSyn UTR inh)
CC(C)(C=O)C1=CC(=O)c2ccccc2C1=O	APP 5UTR inh 80 (no result: aSyn UTR inh)
N#Cc1ccc(-c2cn(-c3ccccc3)c3[n+]2CCCS3)cc1	none
O=C(CN1C(=O)c2ccccc2S1(=O)=O)c1cccc(Br)c1	aSyn UTR inh 84.2 (no result: APP 5UTR inh, Ba/F3 V617F tox, BaF3 parental)
CN1/C(=C\C(=O)COC(=O)CN2C(=O)C3CC=CCC3C2=O)C(C)(C)c2ccccc21 (stereo not given)	none
O=C(N/N=C\c1cccc(Cl)c1)c1n[nH]c2c1CCCC2	none
CCCCN(C(=O)c1c(CC)noc1C)c1c(N)n(CCCC)c(=O)[nH]c1=O	none (no result: APP 5UTR inh, Ba/F3 V617F tox, IEC-6 tox, KLF5 inh, BaF3 parental)
CCOc1ccc(-n2c(-c3ccccc3)c[n+]3c2CCC3)cc1	Ba/F3 V617F tox 79, BaF3 parental 68
COc1ccc(-n2ncc(Cl)c(Cl)c2=O)cc1	APP 5UTR inh 92, IEC-6 tox 61
CCCc1n(CC(O)COCc2ccccc2)c2ccccc2[n+]1C (stereo not given)	BaF3 parental 33.8
CS(=O)(=O)N(CC(N)=O)c1cccc(Br)c1	BaF3 parental 93
COc1ccc(-c2c[n+]3c(n2-c2c(C)n(C)n(-c4ccccc4)c2=O)CCCCC3)cc1	none
Cc1cc(=O)[nH]c(SCC(=O)/C=C2\N(C)c3ccccc3C2(C)C)n1	Ba/F3 V617F tox 67, BaF3 parental 62
Cc1ccccc1-n1cnc2cc(NCc3cccs3)ccc21	none
CN(C)c1nc(N/N=C/c2ccccc2O)nc(Nc2ccc(F)cc2)n1	APP 5UTR inh 48.4
CCC(C)NC(=O)C1CCN(S(=O)(=O)c2cc([N+](=O)[O-])ccc2Cl)CC1 (stereo not given)	none (no result: APP 5UTR inh)
COc1ccc(S(=O)(=O)N2CCCCC2)cc1NC(=O)c1ccc([N+](=O)[O-])o1	APP 5UTR inh 55.7
CCOC(=O)c1csc(NC(=O)CN2CCOCC2)n1	none (no result: APP 5UTR inh, Ba/F3 V617F tox, BaF3 parental)
CC(=O)Nc1cccc(C(=O)/C=C/c2ccc(F)cc2)c1	none
O=C(c1ccc2c(c1)OCO2)N1CCCc2ccccc21	none
COc1ccc(NC(=O)c2cc(-c3ccccc3Cl)on2)cc1	none (no result: APP 5UTR inh, Ba/F3 V617F tox, BaF3 parental)
COc1ccc(-n2c(-c3ccc(Cl)cc3)c[n+]3c2CCCCC3)cc1	Ba/F3 V617F tox 72, BaF3 parental 66 (no result: APP 5UTR inh)
S=C(NCCc1ccccc1)NCCN1CCOCC1	none (no result: APP 5UTR inh, Ba/F3 V617F tox, BaF3 parental)
COc1cc(C(=O)O)nc2ccc([N+](=O)[O-])cc12	none
CC1=[N+](C)c2ccc3ccccc3c2C1(C)C	Ba/F3 V617F tox 53.4, BaF3 parental 54.1
N#CC(Sc1ccccn1)c1ccc(Cl)cc1 (stereo not given)	Ba/F3 V617F tox 26, BaF3 parental 53
CCC(C)NC(=O)C1c2ccccc2C(=O)N1Cc1ccc(F)cc1 (stereo not given)	none (no result: APP 5UTR inh, Ba/F3 V617F tox, BaF3 parental)
O=C(Nc1nnc(SCCN2CCOCC2)s1)C1CC(=O)N(c2ccc(F)cc2)C1 (stereo not given)	none (no result: APP 5UTR inh, Ba/F3 V617F tox, BaF3 parental)
Cc1nn(C)c(C)c1/C=C(/C(=O)C(C)C)n1cncn1	none (no result: APP 5UTR inh)
CCC(=O)N1CCN(c2ccc(NC(=O)c3ccco3)cc2Cl)CC1	none (no result: APP 5UTR inh, Ba/F3 V617F tox, BaF3 parental)
O=C(O)c1ccccc1C(=O)c1ccc(-c2ccccc2)cc1	none (no result: APP 5UTR inh, Ba/F3 V617F tox, BaF3 parental)
